Compound activity deposited in PubChem BioAssay by several laboratories.
Rv3671c inh: Rv3671c serine protease inhibitors, primary screen, biochemical, fluorescence polarization, M. tuberculosis H37Rv; inhibition, % at 5.96 µM; 0.048% of 320,000 active; AID 2606, 2010; in the data active means inhibition above about 38%;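 further: extracellular domain of Rv3671c used as enzyme; 0% = enzyme with DMSO and 100% = no enzyme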
FadD28 binding: inhibitors of FadD28 bisubstrate probe binding, primary screen, biochemical, fluorescence polarization, single point; inhibition, % at 12.5 µM; AID 588549, 2011; 0.22% of 360,000 active; in the data active means inhibition above about 8.5%, passing the limit was not always enough
BioA inh: M. tuberculosis BioA enzyme inhibitors, primary screen, biochemical, plate reader, single point, HTS | 7,8-diaminopelargonic acid synthase BioA (Mycobacterium tuberculosis) | purified M. tuberculosis BioA enzyme | inhibition, % at 9.99 µM | 0.096% of 360,000 active; in the data active means inhibition above about 40%
Mtb FBA inh: Mtb FBA enzyme inhibitors, primary screen, biochemical, fluorescence, strain H37Rv. Fructose-bisphosphate aldolase (Mycobacterium tuberculosis (strain ATCC 25618 / H37Rv)), …. purified M. tuberculosis FBA, fluorescence read-out. inhibition, % at 1 µM. 2.3% of 360,000 active; in the data active means inhibition above about 27%;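 further: 0% = vehicle and 100% = reference inhibitor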
Target sequence (P9WQA3 whole entry, looked up): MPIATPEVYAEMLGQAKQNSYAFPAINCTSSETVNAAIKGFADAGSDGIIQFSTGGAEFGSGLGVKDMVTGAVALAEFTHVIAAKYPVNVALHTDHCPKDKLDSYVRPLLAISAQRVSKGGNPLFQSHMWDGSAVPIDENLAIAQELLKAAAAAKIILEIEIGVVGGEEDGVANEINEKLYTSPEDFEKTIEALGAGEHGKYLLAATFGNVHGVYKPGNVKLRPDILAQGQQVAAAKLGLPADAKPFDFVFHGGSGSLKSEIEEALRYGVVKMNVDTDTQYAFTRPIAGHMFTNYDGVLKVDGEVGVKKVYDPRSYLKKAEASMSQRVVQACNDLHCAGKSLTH
GDH-TPI counter: GDH-TPI coupling enzyme inhibitors, primary screen, artefact control for M. tuberculosis FBA inhibitor project, biochemical, absorbance, full deck; GDH-TPI coupled enzyme counterscreen, NADH absorbance; inhibition, % at 4.8 µM; 1.2% of 360,000 active; AID 588335, 2011; in the data active means inhibition above about 30%;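 further: 0% = DMSO wells and 100% = wells lacking the enzyme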
Starred values were filed as active, the others as inactive; u = inconclusive; x = not tested or not shown; + = active, no number. Compounds with a hit are over-represented: about 3% of the library has one in this group of screens.

SMILES	Rv3671c inh	FadD28 binding	BioA inh	Mtb FBA inh	GDH-TPI counter
Cc1noc(C)c1NC(=O)N(C)C[C@H]1Oc2ccc(NC(=O)CCCCCC(=O)Nc3ccccc3N)cc2C(=O)N([C@@H](C)CO)C[C@@H]1C	x	x	1	x	x
CN(C)C/C=C/C(=O)Nc1cccc(-c2c[nH]c3ncnc(Oc4ccc(NC(=O)CC(=O)Nc5ccc(F)cc5)cc4F)c23)c1	-27	19*	-2	1	0
Oc1c(Br)cc(/C=N/n2c(-c3ccccc3)n[nH]c2=S)c(O)c1Br	x	u	13	4	36*
O=C(C[C@@H]1CC[C@@H](NC(=O)c2cccnc2)[C@@H](CO)O1)NCCN1CCCCC1	x	x	1	x	x
Nc1c(C(=O)NCc2ccccc2)c2nc3ccccc3nc2n1-c1ccc2c(c1)OCO2	-1	0	-1	-1	-4
Cc1ccc(-n2cccc2/C=C2/C(=N)N3C(=NC2=O)SN=C3S(C)(=O)=O)cc1Cl	-37	-11	7	0	14
O=C(C[C@@H]1CC[C@@H](NC(=O)C2CCOCC2)[C@@H](CO)O1)Nc1nccs1	x	x	-3	x	x
CCCCC(=O)Nc1ccc(C(=O)NNC(=S)NC(=O)c2ccco2)cc1	17	-2	x	-1	44*
COc1ccc(/C=C/c2ccc3ccccc3[n+]2C)cc1OC	-1	0	0	-7	21
C[C@@H]1CCCCO[C@H](CN(C)CC2CCCCC2)[C@@H](C)CN([C@H](C)CO)C(=O)c2cc(NC(=O)C3CCCCC3)ccc2O1	x	x	1	x	x
Nc1cc(S(=O)(=O)O)cc2ccc(S(=O)(=O)O)cc12	x	-2	0	115*	1
CC(=O)Nc1ccc2c(c1)C(=O)N(C)[C@@H]1CC[C@H](CC(=O)NCc3ccc(Cl)cc3)O[C@@H]1CO2	x	x	21	x	x
COc1ccccc1-n1c(SCC(=O)N2CCOCC2)nc2ccccc2c1=O	-1	0	15	0	1
O=C1CCN(Cc2ccc(O)cc2)CCN1CCO	-8	0	-3	1	34*
Cn1c(C(=O)NC2CCCCC2)cc2c(=O)n3ccccc3nc21	-8	1	0	114*	12
O=C(CCNc1ccc(F)cc1)c1cc2ccccc2o1	7	-4	x	2	-5
N#Cc1c(N)n(CCc2ccc(F)cc2)c2nc3ccccc3nc12	-8	-4	0	151*	-3
CCCOc1ccc(NC(=O)C2CC(=O)N/C(=N/N=C(C)/C=C/c3ccc(N(C)C)cc3)S2)cc1 (stereo unspecified)	5	-1	x	-3	32*
O=C(C=Cc1ccc2c(c1)OCO2)C1CC1	x	-1	1	1	36*
CCC1S/C(=N/N=C/c2ccco2)N(Cc2ccc(F)cc2)C1=O (stereo unspecified)	3	-2	-1	-1	34*
CCCc1cc(C(F)(F)F)c(C#N)c(=O)[nH]1	6	-3	-1	156*	11
CCCCCCn1c(O)c(C=Nc2ccccc2N2CCOCC2)c(=O)[nH]c1=S	-2	-2	-2	-1	6
COc1cccc(-c2ccc3c(c2)O[C@@H](CN(C)C(=O)C2CC2)[C@@H](C)CN([C@H](C)CO)S3(=O)=O)c1	x	x	1	x	x
O=C(COC(=O)c1ccc(Cl)c(S(=O)(=O)N2CCCCCC2)c1)Nc1ccccc1	-41	62*	x	0	3
CC(=O)c1ccc(-c2nc3ccccc3n2C)o1	3	0	-2	+	27
SMILES	Rv3671c inh	FadD28 binding	BioA inh	Mtb FBA inh	GDH-TPI counter
CCNC(=O)C[C@H]1CC[C@H]2[C@@H](COC[C@@H](O)CN2C(=O)Nc2c(C)noc2C)O1	x	x	-3	x	x
CC(=O)c1ccc(N(C)C)cc1	-2	-1	-1	0	25
COc1ccc(NC(=O)N(C)C[C@@H]2Oc3ccc(NC(=O)C4CC4)cc3C(=O)N([C@H](C)CO)C[C@H]2C)cc1	x	x	1	x	x
CCOC(=O)Cn1c(C)cc(COC)c(C#N)c1=O	2	-2	x	12	17
O=C(N/N=C/c1ccc(N2CCOCC2)s1)c1ccc(NS(=O)(=O)c2cccs2)cc1	21	0	-1	0	45*
CN1c2ccccc2-c2nc3ccccc3n2C1c1ccccn1 (stereo unspecified)	0	-1	0	47*	9
O=C(CN1C(=O)S/C(=C\C=C\c2ccccc2)C1=O)Nc1ccc(O)cc1	-118	-3	-1	0	33*
COc1ccc(/C=C/C(=O)C(C(N)=O)=C2SCCS2)cc1	-4	-5	x	-5	23
O=C(NCC[C@H]1CC[C@H](NC(=O)Nc2cc(F)ccc2F)[C@H](CO)O1)Nc1ccc(Cl)cc1	x	x	-2	x	x
O=C(C[C@H]1CC[C@@H]2[C@H](COC[C@@H](O)CN2Cc2ccc(Oc3ccccc3)cc2)O1)Nc1nccs1	x	x	0	x	x
O=C(N/N=C/c1ccc(Br)s1)c1ccccn1	8	-4	-1	-7	43*
Cc1c(-n2c(SCC(=O)C(C)(C)C)nc3ccccc3c2=O)c(=O)n(-c2ccccc2)n1C	-5	-1	-6	145*	8
O=C(c1ccco1)n1c(=S)nc2ccccn21	0	-1	x	-4	52*
O=S(=O)(O)c1cc(Cl)cc(N=Nc2ccc(O)cc2O)c1O	x	34*	x	-10	13
O=C(N/N=C/c1cccs1)c1cccc(NC(=O)c2ccccc2Cl)c1	-8	-22	x	0	18
Cc1onc(-c2ccccc2)c1-c1nc2cc(Cl)ccc2c(=O)o1	-6	-5	0	3	-6
CN(C)S(=O)(=O)c1cccc(NC(=O)c2cc(=O)[nH]c3ccccc23)c1	-4	-3	x	2	3
Cc1cccc(NC(=O)CN2C(=O)S/C(=C\c3ccccn3)C2=O)c1	-1	3	x	2	-2
O=c1oc2cc(O)c(Cl)cc2c2ccccc12	4	-2	1	5	18
CS(=O)(=O)Nc1ccc(C2=NN(S(C)(=O)=O)C(c3ccc4c(c3)OCO4)C2)cc1 (stereo unspecified)	-9	-4	x	141*	12
CCC1(C)Cc2ccccc2-c2nc3n(c(=O)c21)CCS3 (stereo unspecified)	5	-2	x	-2	-3
CCOC(=O)N1CCC(Nc2c(-c3ccc(C)c(C)c3)c(=O)c2=O)CC1	3	-3	0	-7	33*
C[n+]1ccccc1/C=C/c1ccc([N+](=O)[O-])cc1	-2	-2	0	-1	35*
C[C@@H]1CN([C@H](C)CO)S(=O)(=O)c2ccc(C3=CCCC3)cc2O[C@H]1CN(C)C(=O)c1ccccn1	x	x	0	x	x
CCC1(C)Cc2ccccc2-c2nc(-c3ccccc3)oc(=O)c21 (stereo unspecified)	-5	-2	x	0	8
